A selection: hits, their analogues and other compounds. The true share with any hit is near 3.6%.
mHTT-CaM PPI inh = disrupts binding of mutant huntingtin to calmodulin; actives 3.6% (n = 190,000); AID 1671202; AlphaScreen His-mHTT/GST-CaM binding, luminescence; P42858; inhibition, % at 15 µM;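 also: 0% = both proteins with DMSO and 100% = one protein alone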
Pf apPOL block = Pf-apPOL DNA polymerase inhibition | actives 0.25% (n = 210,000) | Recombinant Pf-apPOL, molecular beacon fluorescence, 1.5 h | inhibition, % at 10 µM | AID 1794808
* marks the source's active call; other numbers are inactive results; ! = not confirmed by another sample. Rule as the data show it: active = inhibition above about 50%; inactive = the rest.

What do the screens show for `Cc1ccc2c(c1)NC1(CCN(C(=O)c3ccccc3Br)CC1)c1cccn1-2`?
mHTT-CaM PPI inh: 89*; Pf apPOL block: -5

What do the screens show for `CC1CCN(C(=O)C2CCN(c3cncnc3N(C)C)CC2)CC1`?
mHTT-CaM PPI inh: -2; Pf apPOL block: -4

What do the screens show for `Cc1nc2c(ccc3nc(NC(=O)c4ccc(Cl)s4)sc32)s1`?
mHTT-CaM PPI inh: -3; Pf apPOL block: 5

How did COc1cccc(C(=O)N=c2sc(C)cn2CC(=O)N2CCCC2)c1 do in these assays?
mHTT-CaM PPI inh: 1; Pf apPOL block: 87*

How did CCC1CN2C=NC(N3CCN(C(=O)Nc4ccc(OC)cc4)CC3)=CC2=N1 (stereo not drawn) do in these assays?
mHTT-CaM PPI inh: 4; Pf apPOL block: -4

Results for CCOc1ccc(NC(=O)COC)cc1 ?
mHTT-CaM PPI inh: 2; Pf apPOL block: 10

Results for CC1CC(C)CN(c2cc(NCCCC(=O)O)c3c4c(onc24)-c2ccccc2C3=O)C1 (stereo not drawn) ?
mHTT-CaM PPI inh: 65*; Pf apPOL block: 0

How did Brc1ccc(C2C=C(c3ccc(I)cc3)Nc3ncnn32)cc1 (stereo not drawn) do in these assays?
mHTT-CaM PPI inh: -6; Pf apPOL block: -11

Results for Cc1nc2c(C(=O)NCCc3ccc(Cl)cc3)cnn2c(C)c1Cc1ccc(F)cc1 ?
mHTT-CaM PPI inh: 80*; Pf apPOL block: -8

Results for COc1ccccc1CN1COc2ccc3c(c2C1)OC(=Cc1ccco1)C3=O ?
mHTT-CaM PPI inh: 18; Pf apPOL block: -20

How did CCc1nc2c(c(=O)n1CC(=O)NCc1ccc(F)cc1)CN(Cc1ccccc1)CC2 do in these assays?
mHTT-CaM PPI inh: 2; Pf apPOL block: -4

What do the screens show for `Cc1ccc(N2CCCS2(=O)=O)cc1NC(=O)c1cnn(-c2ccccc2)n1`?
mHTT-CaM PPI inh: -2; Pf apPOL block: -3

Results for CCN1CCn2cc(C(=O)NCc3ccc(F)cc3)nc2C1 ?
mHTT-CaM PPI inh: 42; Pf apPOL block: -5

What do the screens show for `CC1CCN(C(c2ccc(N(C)C)cc2)c2cc(C(C)(C)C)c(O)c(C(C)(C)C)c2)CC1` (stereo not drawn)?
mHTT-CaM PPI inh: 66*; Pf apPOL block: -7

Results for CCOC(=O)C(C)Oc1ccc2c(c1)OC(=Cc1ccccc1OCC)C2=O (stereo not drawn) ?
mHTT-CaM PPI inh: -8; Pf apPOL block: 2

Results for CC(C)CC1C(=O)N(Cc2cn(CCC3OCCCO3)nn2)CCS(=O)(=O)N1Cc1ccc(-c2cccc(N(C)C)c2)cc1 (stereo not drawn) ?
mHTT-CaM PPI inh: 69*; Pf apPOL block: -2

How did CCOC1=CC(=Cc2c(N)n3nc(COc4ccccc4)sc3nc2=O)C=CC1=O do in these assays?
mHTT-CaM PPI inh: 31; Pf apPOL block: 0

Results for O=[N+]([O-])c1cc(CN2CCC(c3ccccc3)C2)c(O)c2ncccc12 (stereo not drawn) ?
mHTT-CaM PPI inh: 100*; Pf apPOL block: -1

Results for C[C@H]1[C@@H]2C[C@H]([C@H]3CCCCN31)[C@H](OC(=O)Nc1ccc(C(F)(F)F)cc1)C2 ?
mHTT-CaM PPI inh: 76*; Pf apPOL block: -3

What do the screens show for `COc1ccc(C2C3=C(CC(C)(C)CC3=O)Nc3ncnn32)c(OC)c1OC` (stereo not drawn)?
mHTT-CaM PPI inh: -4; Pf apPOL block: 1

How did Fc1cccc(Cl)c1C1Nc2cccc3cccc(c23)N1 do in these assays?
mHTT-CaM PPI inh: 49

Results for O=C(c1ccc(F)c(F)c1)N1CCN(c2nc(CN3CCCCC3)cs2)CC1 ?
mHTT-CaM PPI inh: 3; Pf apPOL block: -3

How did Cc1ccccc1C1CN(C(=O)c2ccccc2)CC1C(=O)N1CCOCC1 (stereo not drawn) do in these assays?
mHTT-CaM PPI inh: 1; Pf apPOL block: -4

Results for CN(C)CCN1C(=O)C(O)=C(C(=O)c2ccco2)C1c1ccc(Cl)c(Cl)c1 (stereo not drawn) ?
mHTT-CaM PPI inh: 1; Pf apPOL block: -3

Results for CCCNc1cc(N2CCC(CCC(=O)Nc3ccc4c(c3)OCO4)CC2)ncn1 ?
mHTT-CaM PPI inh: 60*; Pf apPOL block: 3

What do the screens show for `COc1cc(OC)c(OC)cc1CNc1ccc(Br)cc1C`?
mHTT-CaM PPI inh: 76*; Pf apPOL block: -2

What do the screens show for `O=C(c1ccc(-c2cccnc2)nc1)N1CCN(c2cccc(Cl)c2)CC1`?
mHTT-CaM PPI inh: 76*; Pf apPOL block: 1

What do the screens show for `O=C(O)C1Cc2c([nH]c3ccccc23)C(c2cc(Br)ccc2O)N1` (stereo not drawn)?
mHTT-CaM PPI inh: 57*; Pf apPOL block: -3

How did Cc1cccc(NC(=O)Nc2ccc3c(c2)CCN3S(C)(=O)=O)c1C do in these assays?
mHTT-CaM PPI inh: -3; Pf apPOL block: -6

Results for O=C1c2ccccc2C(=O)c2c1oc1c3c(ccc21)OCN(C1CCS(=O)(=O)C1)C3 (stereo not drawn) ?
mHTT-CaM PPI inh: 91*; Pf apPOL block: 69*!

What do the screens show for `CCOc1ccccc1C(=O)Nc1cc(OC)c(NC(=O)c2ccccc2)cc1OC`?
mHTT-CaM PPI inh: 3; Pf apPOL block: -7

How did N#Cc1c(C(F)(F)F)cc(-c2ccccc2)nc1SCC(N)=O do in these assays?
mHTT-CaM PPI inh: -1; Pf apPOL block: 65*

How did CCC(C)c1cc([N+](=O)[O-])cc([N+](=O)[O-])c1OC(=O)OC(C)C (stereo not drawn) do in these assays?
mHTT-CaM PPI inh: 51*; Pf apPOL block: -10

What do the screens show for `O=C(Cn1cnc([N+](=O)[O-])n1)Nc1ccc([N+](=O)[O-])cc1Cl`?
mHTT-CaM PPI inh: 3; Pf apPOL block: 1

How did COc1cccc(C(=O)Oc2ccc3c(c2)OC(=Cc2ccc(C)o2)C3=O)c1 do in these assays?
mHTT-CaM PPI inh: 8; Pf apPOL block: -2

Results for Cc1[nH]c(C(=O)N2CCC(CC(=O)NC3CC3)CC2)c(C)c1C ?
mHTT-CaM PPI inh: 0; Pf apPOL block: -4

Results for COc1ccc(-c2nc3cc(C(C)(C)C)ccc3o2)cc1O ?
mHTT-CaM PPI inh: 61*; Pf apPOL block: 4

What do the screens show for `COc1cc(OC)cc(C2=NC3(CCCCC3)N(C(=O)c3ccc(OC)c(OC)c3)C2=S)c1`?
mHTT-CaM PPI inh: 76*; Pf apPOL block: 0

Results for O=C(Nc1nccn(-c2ccc(F)c(F)c2)c1=O)c1ccccn1 ?
mHTT-CaM PPI inh: -2; Pf apPOL block: -10

Results for O=C(CSc1nnc(-c2ccco2)c(-c2ccco2)n1)Nc1nccs1 ?
mHTT-CaM PPI inh: 70*; Pf apPOL block: 9

What do the screens show for `CC1CC(C)CN(CC(O)COCC2CC3CCC2C3)C1` (stereo not drawn)?
mHTT-CaM PPI inh: -7; Pf apPOL block: -2

Results for CSc1cccc(NC(=O)C2CCCN(C(=O)c3cccc(C)c3)C2)c1 (stereo not drawn) ?
mHTT-CaM PPI inh: 28; Pf apPOL block: 9

Results for O=C(Cn1ccc2c(=O)[nH]ccc21)Nc1ccccc1Cl ?
mHTT-CaM PPI inh: 17; Pf apPOL block: 82*

What do the screens show for `COc1ccc(NC(=O)N2CCC(c3nc(C(=O)N(C)C)c(C)o3)CC2)cc1OC`?
mHTT-CaM PPI inh: -4; Pf apPOL block: -2

How did Cc1nnc(N=CNO)s1 do in these assays?
Pf apPOL block: 0

Results for COc1cc(OC)c(CNc2ccc(F)c(F)c2)cc1Br ?
mHTT-CaM PPI inh: 10; Pf apPOL block: 8

What do the screens show for `COc1ccc(N=Cc2cc(Br)cc(Cl)c2O)cc1`?
mHTT-CaM PPI inh: 3; Pf apPOL block: -11

Screening data: PubChem BioAssay, University of Kansas High Throughput Screening Laboratory
